Test results reported in PubChem BioAssay (EPA / NIEHS).
“And” between values parts separate entries of the source, which are not always exact repeats. Identical values can stand only once. The source holds several records for some structures; these can differ, active in one and inactive in another. The source made the active and inactive calls. How the source made its calls: active means hit-call score of the fitted dose curve at least 0.9, where 1 is the maximum; inactive means score below 0.9.

How the values were obtained:
[1] = read-out: Macrophage colony-stimulating factor (MCSF), CSF1 (gene 1435); test: BSK_hDFCGF_MCSF: BioMAP Diversity Plus: hDFCGF Assay for Macrophage colony-stimulating factor (MCSF) Biomarker Activity (AID 2283060); conditions: primary human foreskin fibroblasts; actives raise or lower the signal
Method in brief: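 M-CSF levels, determined by ELISA, are taken at 24 h after dosing human skin fibroblasts. Responses in either direction are fitted with DMSO serving as the baseline.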

[2] = BSK_hDFCGF_SRB: Viability Assessment in the BioMAP Diversity Plus: hDFCGF Assay (AID 2283061); conditions: primary human foreskin fibroblasts;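 further: cells exposed to compound for 24 h before the read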
Method in brief: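 Cells were dosed with test chemical, cultured 24 h, fixed with 10% TCA, then stained with 0.1% SRB and read at 560 nm. The fibroblasts were human foreskin primary cells, and DMSO served as baseline.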

[3] = read-out: TIMP metallopeptidase inhibitor 1 (TIMP1), TIMP1 (gene 7076); test: BSK_hDFCGF_TIMP1: BioMAP Diversity Plus: hDFCGF Assay for TIMP metallopeptidase inhibitor 1 (TIMP1) Biomarker Activity (AID 2283062); conditions: primary human foreskin fibroblasts; actives raise or lower the signal
Method in brief: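 Fibroblasts from human foreskin are treated with test chemical and harvested at 24 h. TIMP-1 is quantified by ELISA, and gain or loss of signal is scored against DMSO.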

[4] = read-out: Monokine induced gamma interferon (MIG), CXCL9 (gene 4283); test: BSK_hDFCGF_MIG: BioMAP Diversity Plus: hDFCGF Assay for Monokine induced gamma interferon (MIG) Biomarker Activity (AID 2283063); conditions: primary human foreskin fibroblasts; actives raise or lower the signal
Method in brief: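 MIG signal, determined by ELISA, reflects 24 h chemical exposure of human skin primary fibroblasts. DMSO serves as negative control and baseline.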

[5] = read-out: Matrix Metallopeptidase 1 (MMP1), MMP1 (gene 4312); test: BSK_hDFCGF_MMP1: BioMAP Diversity Plus: hDFCGF Assay for Matrix Metallopeptidase 1 (MMP1) Biomarker Activity (AID 2283064); conditions: primary human foreskin fibroblasts; actives raise or lower the signal
Method in brief: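 Primary human foreskin fibroblasts exposed to chemicals for 24 h; MMP1 measured by ELISA. Cytotoxicity tracked by SRB staining in parallel cultures; bidirectional fit relative to DMSO.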

[6] = read-out: Vascular cell adhesion molecule 1 (VCAM1), VCAM1 (gene 7412); test: BSK_hDFCGF_VCAM1: BioMAP Diversity Plus: hDFCGF Assay for Vascular cell adhesion molecule 1 (VCAM1) Biomarker Activity (AID 2283065); conditions: primary human foreskin fibroblasts; actives raise or lower the signal;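 on AC50: VCAM-1 protein level quantified by ELISA after 24 h chemical exposure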
Method in brief: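 Cells are dosed, cultured for 24 h, then VCAM-1 is quantified by ELISA; signal increases and decreases are both fitted relative to DMSO.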

[7] = read-out: Plasminogen activator inhibitor-1 (PAI1), SERPINE1 (gene 5054); test: BSK_hDFCGF_PAI1: BioMAP Diversity Plus: hDFCGF Assay for Plasminogen activator inhibitor-1 (PAI1) Biomarker Activity (AID 2283066); conditions: primary human foreskin fibroblasts; actives raise or lower the signal
Method in brief: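 Human foreskin fibroblasts in the hDFCGF system were dosed with compound for 24 h; PAI-1 was quantified by ELISA. Bidirectional curve fitting used DMSO as negative control and baseline.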

[8] = read-out: Intercellular Adhesion Molecule 1 (ICAM1), ICAM1 (gene 3383); test: BSK_KF3CT_ICAM1: BioMAP Diversity Plus: KF3CT Assay for Intercellular Adhesion Molecule 1 (ICAM1) Biomarker Activity (AID 2283067); conditions: primary human keratinocytes with fibroblasts; actives raise or lower the signal
Method in brief: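 Dose the keratinocyte/fibroblast co-culture, wait 24 h, measure ICAM-1 by ELISA, then fit increases or decreases against DMSO. Cytotoxicity is checked in parallel cultures by SRB total-protein staining.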

[9] = BSK_KF3CT_SRB: Viability Assessment in the BioMAP Diversity Plus: KF3CT Assay (AID 2283069); conditions: primary human keratinocytes with fibroblasts;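 further: fitted for both signal gain and loss against DMSO baseline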
Method in brief: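 Human keratinocyte and foreskin fibroblast co-culture exposed to chemical for 24 h. Total protein measured in parallel cultures by 0.1% sulforhodamine B staining after 10% TCA fixation, read at 560 nm; bidirectional fit relative to DMSO.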

[10] = read-out: Interleukin-1 alpha (IL1a), IL1A (gene 3552); test: BSK_KF3CT_IL1a: BioMAP Diversity Plus: KF3CT Assay for Interleukin-1 alpha (IL1a) Biomarker Activity (AID 2283070); conditions: primary human keratinocytes with fibroblasts; actives raise or lower the signal
Method in brief: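 Primary human keratinocyte plus foreskin fibroblast co-culture, dosed and measured at 24 h in 96-well plates. IL-1a level quantified by ELISA; bidirectional fit relative to DMSO.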

[11] = read-out: TIMP metallopeptidase inhibitor 2 (TIMP2), TIMP2 (gene 7077); test: BSK_KF3CT_TIMP2: BioMAP Diversity Plus: KF3CT Assay for TIMP metallopeptidase inhibitor 2 (TIMP2) Biomarker Activity (AID 2283071); conditions: primary human keratinocytes with fibroblasts; actives raise or lower the signal
Method in brief: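 Human primary keratinocyte/foreskin fibroblast co-culture dosed with chemical and sampled at 24 h. TIMP-2 levels quantified by ELISA; bidirectional fitting against DMSO negative control as baseline.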

[12] = read-out: C-C motif chemokine 2 (Homo sapiens) (UniProt P13500); test: BSK_KF3CT_MCP1: BioMAP Diversity Plus: KF3CT Assay for Monocyte Chemoattractant Protein 1 (MCP1/CCL2) Biomarker Activity (AID 2283073); conditions: primary human keratinocytes with fibroblasts; actives raise or lower the signal
Method in brief: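 Keratinocytes and foreskin fibroblasts were co-cultured, dosed with chemical, and sampled 24 h later. MCP-1 was quantified by ELISA, and the endpoint was analyzed with bidirectional fitting using DMSO as negative control.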

[13] = read-out: Matrix Metallopeptidase 9 (MMP9), MMP9 (gene 4318); test: BSK_KF3CT_MMP9: BioMAP Diversity Plus: KF3CT Assay for Matrix Metallopeptidase 9 (MMP9) Biomarker Activity (AID 2283074); conditions: primary human keratinocytes with fibroblasts; actives raise or lower the signal
Method in brief: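 Human keratinocyte and foreskin fibroblast co-culture exposed to chemicals for 24 h; MMP9 biomarker measured by ELISA, bidirectional fitting relative to DMSO; cytotoxicity tracked by SRB total protein staining in parallel cultures.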

[14] = read-out: urokinase plasminogen activator (uPA), PLAU (gene 5328); test: BSK_KF3CT_uPA: BioMAP Diversity Plus: KF3CT Assay for urokinase plasminogen activator (uPA) Biomarker Activity (AID 2283075); conditions: primary human keratinocytes with fibroblasts; actives raise or lower the signal
Method in brief: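 Primary human keratinocyte/foreskin fibroblast co-culture exposed to chemical; uPA measured by ELISA at 24 h. Bidirectional fit versus DMSO, with parallel SRB total-protein staining for cytotoxicity.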

CD40, CD40 (gene 958) = test: BSK_LPS_CD40: BioMAP Diversity Plus: LPS Assay for CD40 Biomarker Activity (AID 2283076); conditions: primary human HUVEC with PBMC; actives raise or lower the signal
Method in brief: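 CD40 signal, measured by ELISA, is fitted in both directions relative to DMSO vehicle. The system is an LPS-driven human vascular primary co-culture of endothelial cells and PBMC, sampled 24 h after compound addition.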

[15] = read-out: E-selectin (Homo sapiens) (UniProt P16581); test: BSK_LPS_Eselectin: BioMAP Diversity Plus: LPS Assay for Eselectin Biomarker Activity (AID 2283077); conditions: primary human HUVEC with PBMC; actives raise or lower the signal
Method in brief: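 Signal of E-selectin, detected by ELISA, served as the endpoint; cells were umbilical vein endothelium with PBMC, read 24 h after treatment. DMSO defined baseline, and both increases and decreases were fitted.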

[16] = read-out: Interleukin-8 (IL8), CXCL8 (gene 3576); test: BSK_LPS_IL8: BioMAP Diversity Plus: LPS Assay for Interleukin-8 (IL8) Biomarker Activity (AID 2283078); conditions: primary human HUVEC with PBMC; actives raise or lower the signal
Method in brief: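 Endothelial cells and PBMC from human donors are co-cultured, treated with chemicals and LPS, then assayed for IL-8 by ELISA after 24 h. Parallel SRB staining (0.1% SRB after 10% TCA fixation, 560 nm) flags cytotoxicity.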

[17] = BSK_LPS_SRB: Viability Assessment in the BioMAP Diversity Plus: LPS Assay (AID 2283079); conditions: primary human HUVEC with PBMC;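 further: total protein by sulforhodamine B absorbance as a cytotoxicity measure; measured one day after compound addition; fitted in both directions against DMSO so loss or gain of signal counts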
Method in brief: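 Overt cytotoxicity was gauged by sulforhodamine B total-protein staining in a primary human vascular endothelial and mononuclear cell co-culture 24 h post-dosing. Activity was fitted in both directions relative to DMSO.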

[18] = read-out: Interferon-gamma inducible Protein 10 (IP10), CXCL10 (gene 3627); test: BSK_KF3CT_IP10: BioMAP Diversity Plus: KF3CT Assay for Interferon-gamma inducible Protein 10 (IP10) Biomarker Activity (AID 2283068); conditions: primary human keratinocytes with fibroblasts; actives raise or lower the signal
Method in brief: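 KF3CT co-culture (keratinocytes + foreskin fibroblasts), 24 h compound, IP-10 by ELISA; bidirectional fit vs DMSO baseline.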

[19] = read-out: Transforming growth factor beta 1 (TGFb1), TGFB1 (gene 7040); test: BSK_KF3CT_TGFb1: BioMAP Diversity Plus: KF3CT Assay for Transforming growth factor beta 1 (TGFb1) Biomarker Activity (AID 2283072); conditions: primary human keratinocytes with fibroblasts; actives raise or lower the signal
Method in brief: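 Human keratinocyte plus foreskin fibroblast primary co-culture, dosed with chemical for 24 h. TGF-b1 quantified by ELISA. Activity fitted bidirectionally against DMSO negative control as baseline.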

Measured: AC50

E-selectin (Homo sapiens), sequence (P16581 whole entry, looked up): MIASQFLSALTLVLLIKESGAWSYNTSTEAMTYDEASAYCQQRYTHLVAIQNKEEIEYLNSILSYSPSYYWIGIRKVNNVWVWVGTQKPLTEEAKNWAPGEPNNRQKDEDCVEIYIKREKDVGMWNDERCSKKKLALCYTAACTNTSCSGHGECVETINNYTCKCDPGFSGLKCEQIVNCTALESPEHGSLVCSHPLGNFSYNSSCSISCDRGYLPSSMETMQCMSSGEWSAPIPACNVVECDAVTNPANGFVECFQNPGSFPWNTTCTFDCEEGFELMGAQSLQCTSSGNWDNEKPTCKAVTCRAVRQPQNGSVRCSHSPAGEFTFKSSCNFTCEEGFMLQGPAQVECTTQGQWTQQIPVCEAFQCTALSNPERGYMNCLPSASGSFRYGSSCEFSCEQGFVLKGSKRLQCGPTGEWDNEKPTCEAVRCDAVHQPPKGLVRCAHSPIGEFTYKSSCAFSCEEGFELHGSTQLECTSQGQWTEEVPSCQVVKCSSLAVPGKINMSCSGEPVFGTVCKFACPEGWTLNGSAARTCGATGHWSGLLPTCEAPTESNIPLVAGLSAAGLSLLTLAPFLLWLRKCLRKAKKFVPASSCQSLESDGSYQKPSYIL

O=C(O)C(F)(F)OC(F)(F)C(F)(F)OC(F)(F)F
inactive: [1] | [2] | [3] | [4] | [5] | [6] | [7] | [8] | [9] | [10] | [11] | [12] | [13] | [14] | CD40, CD40 (gene 958) | [15] | [16] | [17]
active: [10] 47.7 µM

COC(=O)C(F)(F)C(F)(F)OC(F)(C(F)(F)F)C(F)(F)OC(F)=C(F)F (stereo not drawn)
active: [6] 2.13 µM and 2.85 µM
not listed: [19]
inactive: all other assays above

CCC(C)(C)c1ccc(O)cc1
inactive: all assays above

O=C(O)C1C(C(=O)O)C2(Cl)C(Cl)=C(Cl)C1(Cl)C2(Cl)Cl (stereo not drawn)
not listed: [18]
inactive: all other assays above

CCCCC(CC)COC(=O)c1c(Br)c(Br)c(Br)c(Br)c1C(=O)OCC(CC)CCCC (stereo not drawn)
inactive: all assays above

COP(=O)(O)OC
not listed: [11] | [15]
inactive: all other assays above

OCC(F)(F)OC(F)(F)C(F)(F)OC(F)(F)C(F)(F)OC(F)(F)CO
inactive: [1] | [2] | [3] | [7] | [8] | [9] | [10] | [11] | [12] | [13] | [14] | CD40, CD40 (gene 958) | [15] | [16] | [17]
active: [1] 14 µM | [2] 5.95 µM | [4] 16.8 µM and 23.2 µM | [5] 10.5 µM and 8.39 µM | [6] 13.4 µM and 8.26 µM | CD40, CD40 (gene 958) 7.62 µM | [17] 30 µM

O=C(O)C(Cl)Cl
not listed: [15]
inactive: all other assays above

CCOP(=S)(OCC)SCS(=O)(=O)CC
not listed: [15]
inactive: all other assays above

COP(N)(=S)OC
not listed: [18]
inactive: all other assays above

Nc1ccc([N+](=O)[O-])cc1Cl
not listed: [11] | [15]
inactive: all other assays above

O=C(O)C(F)(F)C(F)(F)C(=O)O
active: [4] 14.1 µM
inactive: [1] | [2] | [3] | [4] | [6] | [7] | [8] | [9] | [10] | [12] | [13] | [14] | CD40, CD40 (gene 958) | [15] | [16] | [17]

O=P1(N(CCCl)CCCl)NCCCO1 (stereo not drawn)
not listed: [11]
inactive: all other assays above
